HepG2 tox-1 = HepG2 cytotoxicity, counter-screen for TGF-b inhibitors; HepG2 CAGA-GFP viability, ATP luminescence, 18 h; Potency, µM (highest dose often 46.1 µM), most hits filed as cytotoxic; hit rate 0.76% among 410,000; AID 588856
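HepG2 CAGA-GFP cells (1000/well, DMEM with 1% FBS) received compound, then TGF-beta at 500 pg/mL final, and were incubated 18 hours at 37 degrees C. Viability was read by CellTiter-Glo luminescence. Media-only wells were set as complete cell-killing and DMSO as no toxicity.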
IL-1B inflam inh = blocks inflammasome-driven IL-1 beta release. THP-1 LPS/ATP IL-1B secretion, AlphaLISA, 16 h; active compounds read low. activity change, % at 57.5 µM. AID 743279. hit rate 4.7% among 360,000; in the data active = activity change below about -50%; inconclusive = mostly about -30% to -49%
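Secreted IL-1B measured by AlphaLISA bead assay after 16 h compound exposure of THP-1 cells; compounds (final up to 57.5 uM) added 1 h before LPS (250 ng/mL) and ATP (1.25 mM) stimulation; lower signal means less secretion.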
S2 tox = reduces viability in counter-screen for ATXN expression inhibitors; hit rate 0.49% among 400,000; S2 cells (HEK-293 line with an ATXN2-luciferase reporter) viability, CellTiter-Fluor protease fluorescence, 24 h; Potency, µM (doses to about 56.7 µM), usual class: cytotoxic; also: nearly all actives have a fitted effect of over 40% in size
TGFb inhibitor = inhibitors of TGF-b signaling; HepG2 CAGA-GFP TGF-b/SMAD3 reporter, GFP fluorescence, 18 h; TGF-beta stimulated, 500 pg/mL final; Potency, µM (series often up to 46.1 µM), usual class: inhibitors; AID 588855; hit rate 1.2% among 410,000; also: nearly all actives have a fitted effect of over 65% in size
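Per well, imaged GFP fluorescence of HEPG2 CAGA-GFP cells gives the signal; cells get compound, then TGF-beta (500 pg/mL final), 18 h at 37 degrees C; %Activity versus -TGF-beta and +DMSO controls.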
ATXN2 expr inh = ATXN2 expression inhibition; HEK-293 ATXN2-luciferase reporter, luminescence, 24 h; Potency, µM (highest dose often 57 µM), hits mostly inhibitors; hit rate 0.72% among 360,000; also: nearly all actives have a fitted effect of over 55% in size
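ATXN2-luciferase reporter cells (luciferase flanked by upstream and downstream ATXN2 gene portions) were treated 24 h at 37 °C with compounds at up to 57 uM. SteadyGlo luminescence gave expression; GF-AFC fluorescence gave viability.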
TGFb confirm = confirmation of TGF-b signaling inhibitors in HepG2 reporter cells; Potency, µM (titrated, usually from 46.1 µM), actives largely listed as inhibitors; AID 720534; shares compounds with TGFb inhibitor; HepG2 CAGA-GFP TGF-b reporter, GFP fluorescence, 18 h; cells stimulated with TGF-beta, 500 pg/mL; hit rate 63% among 1,600; also: nearly all actives have a fitted effect of over 65% in size
HepG2 tox-2 = counter-screen for TGF-b inhibitors: cytotoxicity in HepG2 cells | Potency, µM (series often up to 46.1 µM), actives largely listed as inhibitors | AID 720535 | HepG2 CAGA-GFP viability, ATP luminescence, 18 h; cells stimulated with TGF-beta, 500 pg/mL | shares compounds with TGFb inhibitor | hit rate 27% among 1,600; also: nearly all actives have a fitted effect of over 70% in size
TGFb CCL64 inh = TGF-b inhibition, CCL64 orthogonal assay; hit rate 41% among 1,600; AID 720536; Potency, µM (series often up to 46.1 µM), usual class: inhibitors; CCL64 CAGA-GFP reporter, TGF-b stimulated, GFP fluorescence, 18 h; shares compounds with TGFb inhibitor; also: nearly all actives have a fitted effect of over 65% in size
COP TGFb inh = validation of TGF-b inhibitors in HepG2 COP promoter reporter; shares compounds with TGFb inhibitor; HepG2 COP-GFP TGF-b reporter, GFP fluorescence, 18 h; cells stimulated by added recombinant TGF-beta; Potency, µM (top dose mostly 46.1 µM), most hits filed as inhibitors; hit rate 3% among 1,600; AID 720537; also: nearly all actives have a fitted effect of over 70% in size
Hits are given with their value; - = inactive; ? = inconclusive; . = not tested or not shown; [ ] = dose if it differs, or a comment. An excerpt weighted towards active compounds, which were near 5.7% of everything screened. Unless noted, calls follow the shape of the dose curve; as a rule, active = well fitted curve in the direction sought with a large enough effect; inconclusive = small, poorly fitted or top-dose-only effect, or another doubt; inactive = no such curve, though single readings can be large; an effect the other way counts as inactive or inconclusive.

SMILES	HepG2 tox-1	IL-1B inflam inh	S2 tox	TGFb inhibitor	ATXN2 expr inh	TGFb confirm	HepG2 tox-2	TGFb CCL64 inh	COP TGFb inh
O=[N+]([O-])c1cccc(S(=O)(=O)Nc2nc3ccccc3nc2Nc2cccc(S(=O)(=O)N3CCCCC3)c2)c1	-	-	?	4.5µM	?	3.3µM	6.5µM	2.9µM	-
CCOc1ccccc1NC(=O)Cn1c(=O)n(Cc2ccco2)c(=O)c2ccc(C(=O)NC3CCCC3)cc21	-	.	-	-	-	.	.	.	.
N=c1n(CCN2CCCCC2)c2ccccc2n1CC(=O)c1ccc(Cl)c(Cl)c1	-	.	-	?	?	.	.	.	.
Cc1ccc(C(=O)NCCC2=CCCCC2)cc1S(=O)(=O)N1CCOCC1	-	-	-	-	-	.	.	.	.
CCOc1ccc(C(CN2CCOCC2)C(C)=O)cc1OC (centres undefined)	-	-116.6	-	2.51µM	?	?	16.4µM	16.4µM	?
O=C(CN1C2CCCC1CC(NC(=O)C1CCCCC1)C2)Nc1ccccc1C(F)(F)F (centres undefined)	-	?	?	?	?	18µM	?	?	-
CCc1nc2ccc(C(=O)N3CCN(c4cccc(C(F)(F)F)c4)CC3)cc2nc1CC	-	-	-	20µM	-	?	-	?	-
COc1ccc2c(c1)[nH]c1c(=O)n(/N=C/c3ccc(OC)c(CN4CCCC4)c3)cnc12	-	?	-	-	-	.	.	.	.
COc1ccc(-n2c(SCc3ccccc3F)nc3c([nH]c4ccccc43)c2=O)cc1	-	.	-	-	-	.	.	.	.
COc1cc(C2c3cc4c(cc3OC(NCc3ccccc3)C2C)OCO4)cc(OC)c1OC (centres undefined)	-	-	?	2.82µM	-	7.31µM	-	?	-
Clc1ccc2c(SCC3CO3)c3ccccc3nc2c1 (centres undefined)	-	?	.	7.9µM	?	16µM	18µM	21µM	16µM
O=c1c2sccc2n(Cc2cc(=O)n3cc(Cl)ccc3n2)c(=O)n1-c1ccccc1	-	.	.	-	.	.	.	.	.
Fc1ccc(-c2csc3ncnc(N4CCc5ccccc5C4)c23)cc1	-	-	?	17.8µM	-	16.4µM	?	?	-
CCOc1ccc(Cl)cc1-c1cc(C(=O)NCc2cc(C(F)(F)F)cc(C(F)(F)F)c2)[nH]n1	-	-	?	16µM	?	16µM	?	?	-
O=C(OC(C(=O)Nc1cc(Cl)cc(Cl)c1)c1ccccc1)C1=COCCO1 (centres undefined)	-	-50.9	?	15.8µM	-	?	?	18.4µM	-
CC(=O)c1cc2c(cc1N/C(=N/S(=O)(=O)c1ccc(F)cc1)c1ccccc1)OCO2	-	.	-	?	-	.	.	.	.
O=C1C(Nc2ccc(O)cc2)=C/C(=N/S(=O)(=O)c2cccs2)c2ccccc21	1.1µM	-99	8.9µM	1µM	4µM	0.65µM	1µM	3.7µM	1µM
NC(=O)COc1ccc(/C=N/NS(=O)(=O)c2ccccc2)cc1	-	-	-	-	-[11.3 µM]	.	.	.	.
CCOC(=O)c1ccccc1NC(=O)CCc1nc(-c2ccc(C)cc2)no1	-	.	.	-	.	.	.	.	.
COc1cccc(NC(=O)Nc2ccncc2)c1	-	-	-	-	-	.	.	.	.
CCOc1ccc2c(c1)c(=O)c(S(=O)(=O)c1ccc(Cl)cc1)cn2Cc1ccccc1C	-	.	-	?	-	.	.	.	.
Cc1c(C(=O)NCc2ccc(Cl)c(Cl)c2)sc(=O)n1Cc1ccc(S(C)(=O)=O)cc1	-	?	-	-	?	.	.	.	.
Cc1ccc(S(=O)(=O)NCC(=O)NCC(=O)NC(C)c2ccccc2Br)cc1C (centres undefined)	-	-	-	-	-	.	.	.	.
CCc1ccc2occ(CC(=O)Nc3c(C(=O)c4ccccc4)oc4ccccc34)c2c1	-	.	-	-	-	.	.	.	.
C(=C\c1ccccc1)/CN1CCN(C(c2cccs2)c2nnnn2Cc2ccccc2)CC1 (centres undefined)	-	-	?	11.2µM	?	16.4µM	?	?	-
SMILES	HepG2 tox-1	IL-1B inflam inh	S2 tox	TGFb inhibitor	ATXN2 expr inh	TGFb confirm	HepG2 tox-2	TGFb CCL64 inh	COP TGFb inh
Cn1cc(-c2cnc3c(NC=O)cc(-c4cccc(C(F)(F)F)c4)cn23)cn1	-	-	-	11µM	-	23µM	-	?	-
CCc1ccccc1N1CCN(S(=O)(=O)c2cc(OC)ccc2OC)CC1	-	-	-	?	-	25.9µM	?	?	-
COc1ccc2cc([C@H](C)C(=O)N(C)Cc3ccccc3N3CCCC3)ccc2c1	-	-	-	10µM	-	8.2µM	?	?	-
CCCCN(C(=O)Cc1ccc(S(=O)(=O)N2CCOCC2)s1)c1c(N)n(CCCC)c(=O)[nH]c1=O	-	-	-	?	-	-	-	-	-
Cc1cc(C(=O)Nc2ccc3c(c2)OCCO3)ccc1[N+](=O)[O-]	-	-	?	-	.	.	.	.	.
Cn1nc(-c2ccccc2F)c2cc(C(=O)NCc3ccc(Cl)cc3)sc21	-	.	-	?	?	.	.	.	.
COc1cc(NC(=O)c2ccc(S(=O)(=O)N(C)c3ccccc3OC)cc2)cc(OC)c1	-	-	-	-	-	.	.	.	.
CC[C@]12c3[nH]c4cc(-c5ccco5)ccc4c3CCN1C(=O)[C@@H](CC(=O)NCCC1=CCCCC1)C[C@@H]2C(=O)N1CCN(C(=O)c2ccco2)CC1	-	-64	?	14µM	-	?	-	?	-

Screens (PubChem)
